HCV inh: blocks hepatitis C virus. Huh7.5.1 HCVcc-Cre infection, luciferase reporter, 44 h. Potency, µM (doses to about 41.8 µM), for the others: at the highest dose activity change, negative = inhibition, most hits filed as inhibitors. actives 3.4% (n = 340,000). AID 651820; further: potency means the concentration at half of the fitted maximal effect
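HCVcc-Cre virus at an moi near 0.5 was added right after compound to cells cultured 4 h from seeding (1,000 cells/well). Luciferase activity was determined 44 h later, 15 min after substrate addition at RT.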
HCMV antiviral: human cytomegalovirus inhibition. HFF cells, HCMV-luciferase reporter, 72 h; hits give low values. AID 1259415. activity change, negative = inhibition, % at 57.5 µM. actives 4.5% (n = 410,000); in the data active means activity change below about -60%; inconclusive means no clear call, values can overlap the other calls; inactive means above about -39%
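Cell-based, HFFs, 1000 cells/well, 16 h 37C; cpds in DMSO + HCMV-luc, MOI 1 PFU/cell; 72 h 37C; OneGlo luminescence after 5 min RT; norm. to buffer vs Salinomycin 10uM.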
Marburg entry inh: Marburg virus entry inhibition | Marburg virus pseudotyped entry inhibition, cell reporter | actives 1.8% (n = 300,000) | Potency, µM (titrated, usually from 37.8 µM), for the others: at the highest dose activity change, negative = inhibition, usual class: inhibitors; calls by dose curve; tested in HEK293 cells; further: potency means the concentration at half of the fitted maximal effect
Pf growth 96h: P. falciparum growth inhibition at 96 hours; P. falciparum luciferase reporter growth, 96 h; Potency, µM (top dose mostly 28.7 µM), without a hit: at the top dose activity change, negative = inhibition, most hits filed as inhibitors; actives 6.9% (n = 320,000); AID 504834; further: potency means the concentration at half of the fitted maximal effect
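Parasite growth measured via integrated firefly luciferase reporter in P. falciparum. Infected erythrocytes at 2% hematocrit, 0.05% parasitemia final were treated 96 hours at 37 C under 5% CO2, and luminescence was read.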
Pf growth 48h: inhibits P. falciparum growth in the first generation, 48 h; actives 5.9% (n = 310,000); Potency, µM (top dose mostly 28.7 µM), for inactives: at the top dose activity change, negative = inhibition, actives largely listed as inhibitors; P. falciparum luciferase growth in erythrocytes, 48 h; further: potency means the concentration at half of the fitted maximal effect
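Here the parasites carry a stable luciferase gene and grow inside erythrocytes in Albumax-based RPMI medium with compound for one erythrocytic cycle. Activity is scored as loss of luminescent signal.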
Lassa entry inh: blocks Lassa virus binding to or entry into cells | Lassa virus pseudotype entry inhibition, cell reporter | Potency, µM (top dose mostly 37.9 µM), inactives show at the top dose activity change, negative = inhibition, actives largely listed as inhibitors | actives 1.2% (n = 300,000) | AID 540256; calls by dose curve; tested in HEK293 cells; further: potency means the concentration at half of the fitted maximal effect; nearly all actives have a fitted effect of over 50% in size
* hit, by the source's call; ? = inconclusive; nt = no result shown; [ ] = remark or other dose. A selection: hits, their analogues and other compounds. The true share with any hit is near 14%. Unless noted, the call rests on the fitted dose curve; in most records, active means well fitted inhibition curve with a large enough effect; inconclusive means small, poorly fitted or top-dose-only effect, or another doubt; inactive means no such curve, though single readings can be large or run the other way. On the % scale 0 is the no-effect control and ±100 the full control effect.

SMILES	HCV inh	HCMV antiviral	Marburg entry inh	Pf growth 96h	Pf growth 48h	Lassa entry inh
O=C1CC(c2ccccc2)CC(O)=C1C=Nc1ccccc1O (stereo not drawn)	-14.2%	-74.9*	nt	157.0%	?	nt
CC(C)(C)c1ccc(/C=N/Nc2ccc(C(=O)O)cc2)cc1	5.9%	-76.0*	3.66µM*	425.7%	24.7%	2µM*
CC(=O)c1cccc(N/C=C\C(=O)c2ccc(C)cc2)c1	-19.3%	103.0	?	-43.1%	296.5%	7.94µM*
COc1cc(OC)c2c(-c3cccc(-c4ccc(OC)c(OC)c4)c3)cc(=O)oc2c1	?	-30.0	nt	nt	nt	nt
CCOC(=O)CNC(=O)Cn1cnc2sc(C)c(S(=O)(=O)N3CCOCC3)c2c1=O	-2.4%	-3.0	1.0%[46.1 µM]	?	22.0%	?
CC(=O)N(Cc1cc(=O)[nH]c2ccccc12)c1ccccc1C	14.0%	-1.9	?	-23.7%	-21.9%	?
Cc1cc(Cl)ccc1C(=O)C1CCCN(C2CCSCC2)C1 (stereo not drawn)	2.0%	?	10µM*	?	12.1%	?
COc1cc(-c2nc(-c3ccccc3)c(-c3cccs3)[nH]2)cc(OC)c1O	10µM*	-1.5	8.1%	1.85µM*	nt	-9.8%
COc1ccc(-c2sc3ccc(OC)cc3c2-c2ccc(O)cc2)cc1	8.91µM*	?	nt	nt	nt	nt
COc1cccc(OCC(O)CN2C(C)CCCC2C)c1 (stereo not drawn)	6.9%	-1.1	-7.2%	-4.6%	20.2%	7.9%
CCN(CC)CC(O)CN1CCCCc2nc(C)c(C)cc21 (stereo not drawn)	nt	nt	-8.4%[14.2 µM]	nt	nt	nt
CCCn1c(SCC(=O)N2CCCC2=O)nc2ccccc2c1=O	-6.8%	-13.7	-3.2%	20.7%	-4.9%	11.8%
Cc1ccc(NC(=O)C2CCCN2S(=O)(=O)c2ccc3c(c2)C(C)(C)C(=O)N3C)cc1 (stereo not drawn)	nt	-14.9	nt	nt	nt	1.6%[46.1 µM]
Cc1ccc2cc(CN(CC3CCCO3)C(=S)NCc3ccco3)c(=O)[nH]c2c1 (stereo not drawn)	-0.3%	6.4	?	18.7%	?	-27.9%
CCOC(=O)c1c(C)[nH]c(C(=O)Nc2ccc(NC(C)=O)cc2)c1C	?	-65.2*	?	0.0%	0.0%	-2.6%
Cc1nn(C)cc1C(=O)/C=C/c1ccc([N+](=O)[O-])cc1	22.4µM*	-28.4	?	4.65µM*	13.1µM*	?
COc1ccc(CNC(=O)CN(c2cc(C(F)(F)F)ccc2Cl)S(C)(=O)=O)cc1	nt	3.3	?	nt	nt	-10.0%[46.1 µM]
COc1ccc(-c2cc(C)no2)cc1S(=O)(=O)N1CCCN(Cc2ccccc2Cl)C1	?	-4.3	nt	11.7µM*	?	nt
CN(C)S(=O)(=O)c1cccc(C(=O)Nc2ccc(N3CCOCC3)cc2)c1	?	-79.0*	7.1%	19.7%	1.4%	5.3%
CCOC(=O)CC(NC(=O)c1cc2c(=O)n3cccc(C)c3nc2s1)c1ccc(OCC)c(OC)c1 (stereo not drawn)	nt	35.5	-20.3%[46.1 µM]	nt	nt	4.4%[46.1 µM]
CC(C)(C)C1=Nn2c(nnc2-c2ccccn2)SC1	8.1%	-20.8	17.1%	8.28µM*	nt	16.3%
COc1cc(C2C(=O)N(C3CCCCCC3)CC(=O)N2CCc2ccccc2)ccc1OC(C)C (stereo not drawn)	nt	-31.5	nt	nt	nt	10.7%[46.1 µM]
Cn1cc(S(=O)(=O)N2CCc3ccccc32)cc1C(=O)NC(C)(C)C	?	-78.6*	nt	5.8%	?	nt
COc1ccccc1NC(=O)CC(=O)CSc1nnc(-c2ccc(C)cc2)n1C	-17.0%	15.5	1.1%	1.5%	11.7µM*	22.1%
COCCNC(=O)c1cc(-c2ccccc2)n(Cc2cc(C)no2)n1	9.6%	?	nt	31.8%	30.5%	nt
SMILES	HCV inh	HCMV antiviral	Marburg entry inh	Pf growth 96h	Pf growth 48h	Lassa entry inh
COc1ccc(CN(C)c2ccc(-c3nc(-c4ccccc4)no3)cc2[N+](=O)[O-])cc1	nt	71.6	-4.7%[46.1 µM]	nt	nt	2.2%[46.1 µM]
CCN(CC)CCNCc1cc(Br)ccc1OCC(=O)NCc1ccccc1	-19.9%	-23.7	?	11.7µM*	?	-16.6%
CC(C)OC(=O)Cn1c(=O)oc2ccccc21	3.5%	nt	16.5%	2.33µM*	nt	15.2%
O=C(c1ccc(F)cc1)N1CCc2c([nH]c3ccccc23)C1c1ccc(Cl)cc1 (stereo not drawn)	nt	-65.9*	nt	nt	nt	?
O=C(NCc1ccccc1)c1nc(S(=O)(=O)Cc2ccccc2)ncc1Cl	-25.2%	-77.6*	-7.4%[46.1 µM]	?	15.2%	?
Cc1ccc(C(=O)CSc2ncnc3sc4c(c23)CCCC4)cc1	?	?	-22.5%	-12.3%	-6.3%	-22.9%
Cc1cccc(OCCCC(=O)Nc2ccc(S(=O)(=O)Nc3ncccn3)cc2)c1C	13.9%	31.0	nt	2.08µM*	5.6%	nt
Cc1ccc(-c2nnc(SCC(=O)CC(=O)Nc3ccccc3)n2C)cc1	-4.2%	14.5	-10.5%	?	?	-2.3%
O=C(Cc1ccc(F)cc1)Nc1ccccc1N1CCCC1	-1.7%	10.6	nt	-13.0%	-16.8%	nt
CCCCn1nc(NC(=O)c2cccs2)c2cc3ccccc3nc21	?	7.3	16.4µM*	58.4%	21.8%	?
O=C1CCCC(O)=C1C1C2=C(CCCC2=O)OC2=C1C(=O)CCC2	3.8%	-33.2	-3.7%[46.1 µM]	30.2%	-0.7%	-18.5%
Cc1nn(-c2ccccc2)c2nc(C3CC3)cc(C(=O)Nc3ccccc3F)c12	nt	-27.1	nt	nt	nt	-11.8%[46.1 µM]
CCOC(=O)[C@]12Cc3cc(OC)ccc3[C@H]1N(Cc1ccccc1)C(=O)c1cc(OC)ccc12	nt	6.2	nt	nt	nt	nt
Cc1ccn2c(C=O)c(-c3ccc(F)cc3)c(C=O)c2c1	11.2µM*	-28.2	nt	?	8.8%	nt
O=C(Nc1ccc2nc(-c3ccco3)c(-c3ccco3)nc2c1)N1CCCCCC1	2.82µM*	nt	-16.8%	10.4%	?	-10.3%
COc1cc2[nH]c(=O)n(Cc3ccc(C(=O)NCCCN4CCN(C)CC4)cc3)c(=O)c2cc1OC	9.2%	21.0	3.5%	-16.8%	nt	0.0%
CN(CCOCCOc1ccc2ccccc2c1)Cc1ccccc1	-16.6%	11.8	6.2%[46.1 µM]	14.7µM*	nt	1.2%
CCCC(O)c1nc2ccccc2n1Cc1ccccc1OC (stereo not drawn)	nt	-15.5	-18.7%[46.1 µM]	nt	nt	-0.2%[46.1 µM]
COc1ccccc1NC(=O)Nc1nc(-c2cccnc2)nc2ccccc12	nt	nt	7.08µM*	nt	nt	nt
Cc1ccc(C(C(=O)NC(C)(C)C)N(Cc2ccco2)C(=O)CCC(=O)Nc2ccccn2)cc1 (stereo not drawn)	-11.1%	-13.1	?	?	?	25.8%
O=C1CCCN1CCCNc1ccc2nnc(CCC(=O)N3CCN(c4ccccc4)CC3)n2n1	1.4%	-35.2	nt	72.2%	11.5%	nt
Cc1ccc2nc3c(c(Nc4ccc(O)cc4)c2c1)CCC3	?	?	nt	-86.6%	2.33µM*	nt
O=c1[nH]c2cc3c(cc2cc1CN(Cc1ccco1)C(=S)NCC1CCCO1)OCCO3 (stereo not drawn)	?	-17.2	?	?	-5.7%	?

High-throughput results: PubChem BioAssay, National Center for Advancing Translational Sciences (NCATS)
